The record followed here is ChEMBL document CHEMBL3988442, “University of Dundee, Small-Polar-MMV Screening Library” (2021).

In all, about 48,000 compounds went through this assay and about 13,000 (27%) showed an effect of 50% or more. This is one part of the list.

For the experiment, the system named is Wolbachia pipientis. Kind of experiment: Anti-Wolbachia Cell-Based Screen. The settings on record: 5 µM. Details: scale not given: in the data most compounds retested in dose-response had high values. The experiment is classed as functional.
As to `CCn1cnnc1CNC(=O)N1CCN(c2cccs2)CC1`, the “Percent Effect” value is on record as 0.168%. With `CSCCc1c(-c2ccccc2)ncn1CCNc1cccnc1` the figure was -1.445%. With `COc1ccc(N(Cc2ccco2)C(=O)COC(C)C)cc1F`, the “Percent Effect” value amounted to -7.109%. As for `COc1cccc(-c2cc(C(=O)Nc3nc[nH]n3)[nH]n2)c1`, the “Percent Effect” value came to 131.8%. `CCCNCC1(O)CCCN(Cc2cccc(C)c2)C1=O` (stereo not given): the “Percent Effect” value is 20.78%. Regarding `CCN(Cc1ccc2c(c1)OCCO2)C(=O)NCc1cc[nH]n1`, the “Percent Effect” value is recorded as -1.226%. The value for `CCC(CNC(=O)c1ccc(=O)[nH]n1)N1CCc2ccccc2C1` (stereo not given) was -13.41%; that for `COC1CCCN(c2nc(C)nc3c2CCN(Cc2ccco2)CC3)C1` (stereo not given) was -0.6049%; that for `Cc1ccc(CN2CCN(Cc3ccncc3)CC2=O)cc1` was -11.1%. The value for `O=C1CC(N(C(=O)CCc2c[nH]c3ccccc23)C2CC2)C(=O)N1` (stereo not given) was 78.13%; that for `Cc1noc(C(C)N2CCN(Cc3cccc(C#N)c3)CC2)n1` (stereo not given) was 7.153%; that for `CCS(=O)(=O)N1CCc2ccc(NC(=O)NCc3ccccc3)cc21` was 168.3%. With `CC(C)Oc1ccccc1-c1cc(CN)ccc1F` the figure was 10.62%.

Turning to `COCCSCC(=O)NC1(c2cccc(Br)c2)CC1`, the “Percent Effect” value was -2.226%. The value for `Cn1cc(S(=O)(=O)N2CCCC2Cn2ccnc2)cn1` (stereo not given) was -1.128%. The value for `CCn1cc2c(n1)C(COCC1CC1)CN(C(=O)c1ccsc1)C2` (stereo not given) was 2.501%. The value for `CCN(CC)c1nc(C)cc(C(=O)Nc2cccc(C(N)=O)c2)n1` was 132.2%; that for `COC(=O)CC1c2cccnc2C(=O)N1Cc1ccccc1` (stereo not given) was 107.1%; that for `Fc1ccc(Oc2ccc(CNCC3CNc4ccnn4C3)cn2)cc1` (stereo not given) was 99.62%. `CCc1nnc(SCC(=O)Nc2cc(C(C)(C)C)nn2C)[nH]1`: the “Percent Effect” value is given as -3.815%. As for `Cn1cc(C2CCCN2C(=O)c2ccc(Br)o2)cn1` (stereo not given), the “Percent Effect” value came to -1.087%.

As to `Cc1nc(CC(=O)NCCN2CCC(c3ccccc3C)C2)cs1` (stereo not given), the “Percent Effect” value is reported as -10.54%. With `CCN1CCO[C@@H]2CN(C(=O)COC3CCCC3)C[C@@H]2C1.O=C(O)C(F)(F)F` the figure was 2.686%. As for `CN(CCc1ccncc1)c1cnn(C)c(=O)c1Br`, the “Percent Effect” value is given as 103%. Consider `CCCS(=O)(=O)N1CCOC2(CCCN(c3ncc(F)cn3)C2)C1` (stereo not given), for which the “Percent Effect” value is -2.367%. The value for `O=C(O)C(F)(F)F.O=S(=O)(C1CC1)N1CCC[C@]2(C[C@@H](Oc3ccccn3)CO2)C1` was 2.781%; that for `COCC(=O)N1CCN(CC2CC2)c2ncccc2C1` was 17.09%; that for `O=C(Nc1cccc(N2CCCC2)c1)C1CCCN1c1nccs1` (stereo not given) was -13.09%. With `COC(=O)c1ccc(NC(=O)CCc2ccncc2)c(C)c1` the figure was -3.514%; with `CN(C)S(=O)(=O)N(C)C(c1cccc(F)c1)c1ccccn1` (stereo not given), 51.58%; with `CCOCC1CN(C(=O)N2CCCC2)Cc2cnn(C)c21` (stereo not given), 85.37%. With `N#Cc1ccc(OC2CCN(C(=O)c3cncc(Br)c3)CC2)nc1` the figure was 3.966%.

`CNCC(=O)Nc1cccc(-c2cnc(NCCO)nc2)c1`: the “Percent Effect” value turned out to be 140.4%. The value for `O=C(NCCn1nc2ccccn2c1=O)c1cc[nH]n1` was 8.097%.

With `CCn1cnnc1CNC(=O)NC(C)c1cccs1` (stereo not given), the “Percent Effect” value is reported as 5.383%.

Take `CCc1[nH]ncc1C(=O)N1CCCC(n2nc(C)nc2C)C1` (stereo not given): the “Percent Effect” value is -3.385%. The value for `CNC(=O)[C@@H]1CCO[C@@H]2CCN(C3CCOCC3)C[C@@H]21.O=C(O)C(F)(F)F` was -5.14%; that for `NCc1cn(-c2ccccc2C(=O)NCc2ccccc2Cl)cn1` was 137.2%; that for `CN1C[C@H]2CCN(C(=O)NC3CCCC3)CC[C@H]2S1(=O)=O` was 24.31%. The value for `COc1ccc([C@@H]2NC(=O)N[C@H]3OCCC[C@H]32)cc1` was 92.15%. With `CCCS(=O)(=O)NCc1ncc(C)c(OC)c1C` the figure was 21.89%; with `COc1cccc(C(=O)N2CCCC(c3cc(C)[nH]n3)C2)c1OC` (stereo not given), 3.009%. In the case of `CC(=O)N1CCC(N[C@@H]2CO[C@H](CNC(=O)c3cccs3)[C@H]2O)CC1`, the “Percent Effect” value is 1.318%. With `O=C([C@H]1CN(Cc2nccs2)C[C@H]2OCC[C@@H]12)N1CCCC1` the figure was -16.26%; with `Cc1cc(C)n(CC2CCCN2Cc2cccc(C#N)c2)n1` (stereo not given), -4.614%. As for `COc1cccc(N2CCN(C(=O)CCO)CC2=O)c1`, the “Percent Effect” value is 0.6756%. As to `CCn1nc(C)cc1C(=O)OCCNC(=O)c1ccccc1`, the “Percent Effect” value is -11.83%. Take `Cc1ccc(CNC(=O)N2CCN(Cc3ccsc3)CC2)n1C`: the “Percent Effect” value stood at 2.843%.

As for `COc1c(F)cccc1C(=O)N(C)Cc1nc(-c2ccccn2)no1`, the “Percent Effect” value amounted to -5.196%. On to `NC(=O)C1CN(c2ccc3c(Cl)ccnc3c2F)CCO1` (stereo not given), for which the “Percent Effect” value was -12.11%. The value for `Cc1ncoc1C(=O)N1C[C@@H]2CN(CC3CC3)CCO[C@@H]2C1` was -7.815%.

Consider `O=C(NCC(O)c1ccc(F)c(F)c1)c1cccnc1OCC(F)(F)F` (stereo not given), for which the “Percent Effect” value was 8.161%. As for `Cc1nn(C)c(N2CCOCC2)c1CNCc1ccc(Cl)s1`, the “Percent Effect” value is given as 2.748%.

On to `O=C(c1ccncc1)N1CCc2onc(CN3CCCC3)c2C1`, for which the “Percent Effect” value was -9.45%. For `COCC(=O)N1CCC2(C1)c1ccccc1S(=O)(=O)N2CCC(C)C` (stereo not given), the “Percent Effect” value is listed as 110.5%. The value for `CS(=O)(=O)NCCNC(=O)c1cnc(-c2ccccc2)nc1` was 5.162%; that for `CSc1ncc(C(=O)N2C[C@H]3CC[C@@H]2CN(S(=O)(=O)N(C)C)C3)cn1` was -20.31%. The value for `N#Cc1cccnc1NCCNC(=O)N1CCSCC1` was -7.557%; that for `Cc1cccc(C)c1CN1C(=O)CC2(CCSC2)C1=O` (stereo not given) was -6.047%.

On to `N#Cc1cccc(N2CCCC3(C2)CN(c2ncc(F)cn2)CCO3)n1.O=C(O)C(F)(F)F` (stereo not given), for which the “Percent Effect” value stood at -18.06%. Consider `Cc1cccc(CSc2ncc(Br)c(C(=O)O)n2)c1`, for which the “Percent Effect” value was 160.3%. The value for `Cc1ccc2oc(C(=O)N3CCCC(n4nc(C)cc4C)C3)cc2n1` (stereo not given) was -4.167%; that for `COc1ccc(CN2CCC=C(C(C)NC(C)=O)C2)cc1` (stereo not given) was -15.58%. Regarding `CCOCn1cc(NC(=O)C2CCN(S(C)(=O)=O)CC2)cn1`, the “Percent Effect” value amounted to 105.1%. With `c1ncn(CC2CN(Cc3noc(C4CC4)n3)CCO2)n1` (stereo not given) the figure was 0.6807%.

Regarding `NC(=O)COc1ccc(CN2CCNC(C(=O)NC3CC3)C2)cc1Cl` (stereo not given), the “Percent Effect” value was -45.28%. The value for `CCc1c(C)nn(C)c1NC(=O)N1CCCOC(Cn2cccn2)C1` (stereo not given) was -2.471%; that for `Cc1cc(C(F)(F)F)nc(C2(C)CCCN2CC(N)=O)n1` (stereo not given) was 81.01%. With `Cn1cc(Cl)cc1C(=O)N1CCCN(Cc2cccs2)CC1` the figure was 6.765%; with `CCOc1ccccc1CNC(=O)N(CC)C(C)c1cccnc1` (stereo not given), 2.92%; with `Cc1nnsc1C(=O)N1CCN(CC2CC2)[C@@H]2CS(=O)(=O)C[C@@H]21`, 2.438%.

Regarding `COc1cc(N2CCC3(CC2)CNC(=O)CO3)ncn1`, the “Percent Effect” value is given as 115.6%.

Turning to `O=C(c1cnccn1)N1CCCC(Cn2cc(C3CCCC3)nn2)C1` (stereo not given), the “Percent Effect” value amounted to -14.19%.

Consider `O=C(O)C(F)(F)F.O=C(c1ccncc1)N1CCC2(CCCN(c3ncc(F)cn3)C2)C1` (stereo not given), for which the “Percent Effect” value was 105.7%. The value for `CN(CC(=O)N(C)C(c1cccnc1)c1ccc(F)c(F)c1)C1CC1` (stereo not given) was 12%.

As to `CN1CCC2(CC1)CCN(C(=O)c1onc3ccccc13)C2`, the “Percent Effect” value came to 92.75%. The value for `CC(CNC(=O)c1ccc(C#N)cc1)N1CCc2ccccc21` (stereo not given) was -4.664%. With `CC(=O)N1C[C@H]2CN(CC3CC3)C(=O)[C@H]2C1` the figure was -8.606%. With `O=C(NCCO)Nc1cccc(Cl)c1SC(F)F` the figure was 0.2889%; with `Cn1c(Cn2ccnc2)nnc1C1CCCN(c2ncccn2)C1` (stereo not given), 5.27%; with `Cc1nc(CN2C(=O)COC3(CCN(CC4CC4)CC3)C2C)cs1.O=C(O)C(F)(F)F` (stereo not given), 98.79%.

As to `Cc1ccccc1C(C)NC(=O)Cc1c(C)nc2cc(=O)[nH]n2c1C` (stereo not given), the “Percent Effect” value is given as -0.7333%. With `CCCc1cc(N2CCCC2Cn2nc(C)cc2C)n2ncnc2n1` (stereo not given) the figure was -3.923%; with `Cc1cnnn1Cc1nnn2c1CN(Cc1cccs1)CCC2.O=C(O)C(F)(F)F`, -1.131%. With `O=C(O)C(F)(F)F.c1coc(CN2CCO[C@H]3[C@H](OCC4CCCC4)CC[C@@H]32)c1` the figure was 101%.

Turning to `CCOc1ccc(N(C)Cc2nnc(C)o2)cc1`, the “Percent Effect” value was 3.578%. `CCN(Cc1cccc2c1OCO2)C(=O)Nc1ccccn1`: the “Percent Effect” value turned out to be 122.5%. With `CCc1noc(CN(C)C(=O)C2COc3ccccc3C2)n1` (stereo not given) the figure was 19.12%. With `Cc1cn2c(n1)CCC(NC(=O)c1cc(Br)cn1C)C2` (stereo not given) the figure was -1.001%. As for `COCCNC(=O)CN(C)CCn1nc2ccccn2c1=O`, the “Percent Effect” value came out at 81.18%. With `CC(C)c1nn(C)c(Cl)c1CNCc1cccnc1N(C)C.Cl` the figure was 4.509%; with `Cn1nccc1-c1cnc2n1CCC21CCN(C(=O)C2(C)CC2)CC1`, 98.02%. For the compound `CC(Oc1cccc(Cl)c1)C(=O)Nc1cnn(CC(=O)NC2CC2)c1` (stereo not given), the “Percent Effect” value was 3.95%.

Turning to `COc1cc(CN2CCCC2)ccc1OC12CCCN(CC1)C2` (stereo not given), the “Percent Effect” value was 119.4%.

As to `Cn1nnc2c1C(COCC1CC1)CN(C(=O)CC1=CCCCC1)C2` (stereo not given), the “Percent Effect” value is given as -19.61%. The value for `COc1cc(F)c(NCc2nc3ccccc3n2C)cc1OC` was 108.7%; that for `Cc1ccc(F)c(OC2CCCN(c3cnn(C)c3)C2=O)c1` (stereo not given) was -6.274%.

`Cc1nn(C)cc1NC(=O)CC1CCN(CCc2ccccc2)CC1`: the “Percent Effect” value is 168.6%. The value for `CCc1nccn1C1CCCN(C(=O)Cc2ccc(OC)c(F)c2)C1` (stereo not given) was -2.667%.

With `Cc1nonc1CN(C)Cc1cnn(-c2ccc(F)cc2)c1`, the “Percent Effect” value is on record as 116.4%.
